High-throughput results: PubChem, National Center for Advancing Translational Sciences (NCATS)
S-ASM inh – blocks human secretory acid sphingomyelinase; P17405; placental ASM, HMU-PC fluorogenic substrate, 60 min; Potency, µM (doses to about 57.5 µM), for the others: top-dose activity change, negative = inhibition, hits mostly inhibitors; actives 0.006% (n = 340,000); AID 504937; further: potency means the concentration at half of the fitted maximal effect
Target sequence (P17405 47-631 limits assumed): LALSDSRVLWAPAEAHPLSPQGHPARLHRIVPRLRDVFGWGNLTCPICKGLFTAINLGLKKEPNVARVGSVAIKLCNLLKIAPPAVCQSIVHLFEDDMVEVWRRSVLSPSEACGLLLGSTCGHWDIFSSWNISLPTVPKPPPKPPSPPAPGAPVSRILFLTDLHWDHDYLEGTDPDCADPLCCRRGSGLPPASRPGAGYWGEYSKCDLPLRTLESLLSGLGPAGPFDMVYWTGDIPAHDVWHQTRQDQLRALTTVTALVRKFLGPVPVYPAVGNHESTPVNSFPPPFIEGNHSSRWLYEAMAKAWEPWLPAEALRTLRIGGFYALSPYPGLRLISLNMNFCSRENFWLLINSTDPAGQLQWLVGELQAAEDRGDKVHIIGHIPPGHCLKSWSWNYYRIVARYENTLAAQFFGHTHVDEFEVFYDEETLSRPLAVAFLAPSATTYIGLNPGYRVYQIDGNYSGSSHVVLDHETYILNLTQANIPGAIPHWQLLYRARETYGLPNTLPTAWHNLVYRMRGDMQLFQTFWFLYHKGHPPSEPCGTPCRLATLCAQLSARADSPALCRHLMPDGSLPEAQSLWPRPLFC
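qHTS format. ASM enzyme prepared from human placenta hydrolyses the fluorogenic substrate HMU-PC0 (9 uM final) over 60 min at 37 °C after a 10 min compound preincubation.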
IL-1B inflam inh – blocks inflammasome-driven IL-1 beta release; THP-1 LPS/ATP IL-1B secretion, AlphaLISA, 16 h; hits give low values; activity change, % at 57.5 µM; actives 4.7% (n = 360,000); AID 743279; in the data active means activity change below about -50%; inconclusive means mostly about -30% to -49%; further: on the % scale 0 is the no-effect control and ±100 the full control effect
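THP-1 cells pretreated 1 hr with compounds (up to 57.5 uM final), then stimulated with LPS (250 ng/mL final) plus ATP (1.25 mM final); secreted IL-1B measured by AlphaLISA after 16 hr, decreased signal indicating inhibition.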
HepG2 viability – counter-screen for TGF-b inhibitors: cytotoxicity in HepG2 cells; HepG2 CAGA-GFP viability, ATP luminescence, 18 h; Potency, µM (highest dose often 46.1 µM), without a hit: at the highest dose activity change, negative = cytotoxicity, actives largely listed as cytotoxic; actives 0.76% (n = 410,000); AID 588856; further: potency means the concentration at half of the fitted maximal effect
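CellTiter-Glo luminescence gave cytotoxicity after 18 hours at 37 degrees C. The cells were HepG2 CAGA-GFP in 1% FBS DMEM, stimulated with 500 pg/mL TGF-beta after compound addition. %Activity was normalised to no-cell wells (complete cell-killing) and DMSO (no toxicity), and curves were fitted and classified.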
TGFb SMAD3 inh – TGF-b pathway inhibition; HepG2 CAGA-GFP TGF-b/SMAD3 reporter, GFP fluorescence, 18 h; TGF-beta stimulated, 500 pg/mL final; actives 1.2% (n = 410,000); Potency, µM (doses to about 46.1 µM), inactives show at the top dose activity, negative = inhibition, hits mostly inhibitors; further: potency means the concentration at half of the fitted maximal effect; on the % scale 0 is the no-effect control and ±100 the full control effect; nearly all actives have a fitted effect of over 65% in size
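Inhibition of TGF-beta-driven CAGA-GFP reporter expression in HEPG2 cells is measured by cellular GFP fluorescence after 18 h stimulation with 500 pg/mL recombinant TGF-beta in 1% FBS medium at 37 degrees C.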
DT40 TDP1 no CPT – qHTS for Inhibitors of human tyrosyl-DNA phosphodiesterase 1 (TDP1): qHTS in cells in absence of CPT; DT40 Tdp1-/- hTDP1 cells, no CPT, ATP luminescence, 48 h; Potency, µM (series often up to 46.2 µM), for inactives: at the top dose activity change, negative = growth inhibition, usual class: inhibitors; actives 15% (n = 420,000); further: potency means the concentration at half of the fitted maximal effect; on the % scale 0 is the no-effect control and ±100 the full control effect; nearly all actives have a fitted effect of over 55% in size
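Cells were dispensed at 400 per well, compounds added by pin tool, plates incubated ≥48 hr at 37 °C, then CellTiter-Glo added for 30 min at room temperature before luminescence reading. Line: DT40 Tdp1-/- complemented with hTDP1; camptothecin omitted.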
TDP1 cell CPT – DT40-hTDP1 cell growth loss with CPT; chicken DT40 Tdp1-/-;hTDP1 cells + 20 nM CPT, ATP luminescence, 48 h; Potency, µM (titrated, usually from 46.2 µM), for the others: at the highest dose activity change, negative = growth inhibition, most hits filed as inhibitors; actives 12% (n = 420,000); AID 686979; further: potency means the concentration at half of the fitted maximal effect; on the % scale 0 is the no-effect control and ±100 the full control effect; nearly all actives have a fitted effect of over 55% in size
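Chicken DT40 Tdp1-/- cells stably complemented with human TDP1 were seeded at 400 cells/well in medium containing 20 nM camptothecin, exposed to pin-transferred compounds, and grown at 37 °C for at least 48 hr. Viability was read as ATP luminescence.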
* hit, by the source's call; i = inactive; ? = inconclusive; · = not tested or not shown; [ ] = dose if it differs, or a comment. A selection: hits, their analogues and other compounds. The true share with any hit is near 19%. Unless noted, the call rests on the fitted dose curve; in most records, active means well fitted curve in the direction sought with a large enough effect; inconclusive means small, poorly fitted or top-dose-only effect, or another doubt; inactive means no such curve, though single readings can be large; an effect the other way counts as inactive or inconclusive.

SMILES	S-ASM inh	IL-1B inflam inh	HepG2 viability	TGFb SMAD3 inh	DT40 TDP1 no CPT	TDP1 cell CPT
CCc1ccc(-n2c(N3CCN(c4cccc(Cl)c4)CC3)nc3ccccc3c2=O)cc1	·	·	-23%	-22%	8.2µM*	6.5µM*
COc1cc(-c2noc(C)c2C#CC2(O)CCCCC2)cc(OC)c1OC	-18%	?	-6%	7%	21µM*	?
COc1ccccc1C1CN(CCNC(=O)c2ccc3c(c2)OCCO3)Cc2ccccc2O1 (stereo unspecified)	·	·	·	·	?	12%[9.04 µM]
CSc1ccc(C(=O)N2CCC(CCC(=O)NCc3ccc(F)cc3)CC2)cc1	1%	14	-3%	0%	12%	-9%
COc1cccc(C#Cc2ccc3c(c2)O[C@@H](CN(C)C(=O)c2ccccn2)[C@@H](C)CN([C@H](C)CO)S3(=O)=O)c1	·	-4	-26%	-9%	?	?
CCOC(=O)C1CCN(C(=O)C2(NC(=O)NC3CCCCC3)CCCCC2)CC1	0%	21	1%	3%	-2%	-2%
CC(C)c1nc(=S)c2ccccc2[nH]1	2%	13	3%	-7%	18µM*	?
COC(=O)c1sccc1NC(=S)N1CCN(c2cccc(C)c2C)CC1	-3%	19	2%	?	23µM*	18µM*
Cc1csc(N2CCCC2c2nc3cc(C(F)(F)F)ccc3n2CCOCCO)n1 (stereo unspecified)	5%	-15	0%	3%	?	9.2µM*
CC(C)C[C@H]1CN([C@@H](Cc2ccccc2)CN2CCC[C@@H]2CN2C(=O)C(=O)NC[C@@H]2Cc2ccccc2)C(=O)C(=O)N1CC1CCCCC1	·	-59*	20µM*	8.9µM*	16µM*	21µM*
Cc1ccc2sc(N(CCCN(C)C)C(=O)c3ccc(S(=O)(=O)N4CCc5ccccc5C4)cc3)nc2c1C	-15%	-82*	-36%	-9%	4.1µM*	4.6µM*
CCOc1ccc(CN(C)C(=O)Cc2c[nH]c3ccccc23)cc1	-2%	0	-24%	0%	-18%	?
CC=CC1OCC(CC)C(CCC)O1 (stereo unspecified)	-3%	0	-4%	-5%	-1%	8%
Cc1ccc(-n2nnnc2SCC(=O)N(CC(C)C)c2c(N)n(CC(C)C)c(=O)[nH]c2=O)cc1	20%	-52*	-4%	-1%	-11%	20%
O=C(Nc1ccc(N2CCN(C(=O)c3ccco3)CC2)c(Cl)c1)c1cccnc1	1%	-67*	3%	-1%	?	?
Cc1cc(C)c(NC(=S)N(CCN2CCCCC2)Cc2ccco2)c(C)c1	4%	-3	4%	-27%	16µM*	?
COC(=O)c1ccccc1Sc1ncnc2onc(C)c12	-2%	-103*	-4%	?	?	15µM*
COc1ccc(OC)c(NC(=O)N2CCN(Cc3nc4ccc(C)cc4o3)CC2)c1	·	·	-20%	-25%	-2%	?
CCC(=O)N1CCc2cc(Br)cc(S(=O)(=O)N3CCC(C(=O)Nc4ccccc4CC)CC3)c21	·	·	6%	-5%	?	?
CC(/C=N\NC(=O)c1cccnc1)c1ccccc1 (stereo unspecified)	-3%	15	-7%	18%	-1%	-2%
O=S(=O)(NCC(c1ccco1)N1CCN(c2ccc(F)cc2)CC1)c1ccc(F)cc1 (stereo unspecified)	0%	25	5%	-10%	?	23µM*
CCOc1ncccc1C(=O)OCC(=O)Nc1cc(C(C)(C)C)ccc1OC	-2%	15	-6%	24%	-20%	-18%
CCc1ccc(C(O)(CC(C)C)C(CN2CCOCC2)c2ccccc2)cc1 (stereo unspecified)	0%	-7	-49%	?	?	?
NC(=S)N/N=C/c1cccc(Br)c1	-3%	-17	-16%	4%	?	?
COc1ccc(CCNC(=O)c2ccc3c(c2)sc2nc(-c4ccccc4)cn23)cc1OC	·	·	-18%	-3%	7.3µM*	5.2µM*
SMILES	S-ASM inh	IL-1B inflam inh	HepG2 viability	TGFb SMAD3 inh	DT40 TDP1 no CPT	TDP1 cell CPT
Cc1ccc2c(c1)NC(=O)C(CC(=O)NCCCN1CCN(c3cc(C)ccc3C)CC1)O2 (stereo unspecified)	-3%	-30	-38%	-16%	7.3µM*	8.2µM*
Cc1ccc(NC(=S)/N=C(\N)Nc2nc(C)c3ccccc3n2)cc1C	-8%	19	4%	?	?	?
Cn1nnnc1SCC(=O)N1c2ccccc2Sc2ccc(Cl)cc21	-2%	-8	5%	8%	21µM*	?
CCN(CC)c1ccc(C(=C2C=CC(=[N+](CC)CC)C=C2)c2ccccc2)cc1	-20%	-120*	1.8µM*	?	0.15µM*	0.16µM*
COc1ccc(Cl)cc1NC(=O)CN(C)C(=O)c1sccc1-c1ccccc1	-2%	14	-21%	?	?	?
Nc1c(C(=O)N/N=C/c2ccc([N+](=O)[O-])cc2)sc2nnc(-c3ccccc3)c(-c3ccccc3)c12	7%	-13	-24%	-4%	1%	18%
O=C(Cn1ccc2cc(S(=O)(=O)N3CCCCC3)ccc21)NCc1ccccc1Cl	·	·	-15%	-24%	21µM*	18µM*
COc1ccc(Nc2ncnc3sccc23)c(OC)c1	0%	14	-81%	2%	-3%	1%
CCOC(=O)C1CCN(C(=O)C2CCN(S(=O)(=O)c3c(C)noc3/C=C/c3ccc(C)cc3)CC2)CC1	·	·	-29%	7%	5.2µM*	?
CCN1C=C(C(=O)OC)C(c2cccc(OC)c2OC)C(C(=O)OC)=C1	i	24	-19%	-13%	0%	-8%
Cc1ccc2nc(N3C(=O)C(O)=C(C(=O)c4ccc(C)o4)C3c3ccco3)sc2c1 (stereo unspecified)	18%	20	-3%	-3%	1%	-4%
c1csc(CNCc2ccncc2)c1	1%	6	0%	6%	-22%	0%
c1ccc2c(c1)OCC(c1csc3ncnc(N4CCCC4)c13)O2 (stereo unspecified)	-6%	-7	-12%	?	10µM*	15µM*
COC(=O)[C@@]12C[C@@H](CC(=O)NCC34CC5CC(CC(C5)C3)C4)C(=O)N(Cc3ccc4c(c3)OCO4)C1=CCC(C)(C)C2	·	-4	·	·	?	?
